Experimental data: the supplement of paper PMC10849652
Of roughly 7,900 targets only a part is listed; those with a hit were picked by preference. About 0.6% of all pairs of compound and target were hits.

How the values were obtained:
Test in all cases: log2 fold change, soluble protein after heating vs DMSO (PISA); higher = thermal stabilisation; K562 cells, 10 uM, 30 min; active = over 0.2 and 3.5 SD of the protein, either way, in both replicates (recomputed)
erlotinib = compound: C#Cc1cccc(Nc2ncnc3cc(OCCOC)c(OCCOC)cc23)c1 [erlotinib]
Method in brief: (§1)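 Soluble protein was defined as the supernatant after 21,000xg for 90 min. It came from K562 cells at 2×10^6 cells/mL given 10 μM compound for 30 min, heated in aliquots for 3 min across 48°C-58°C, pooled, and extracted in PBS with 0.5% NP-40 at 4°C, and was quantified by TMTpro 16plex LC-MS/MS with equalised channel sums. Thermal stability against control samples, from duplicates, is reported as log2 fold change.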

[1] = compound: C1=CC(=CC=C1C2=NC3=C(N2)C=C(C=C3)C(=O)N)OC4=CC=C(C=C4)Cl
Method in brief: as §1

[2] = compound: C1=CC2=NC=CN=C2C=C1/C=C/3\C(=O)NC(=O)S3
Method in brief: as §1

[3] = compound: C1=CC=C(C=C1)C2=NC(=C(N2)C3=CC=NC=C3)C4=CC(=C(C=C4)Cl)O
Method in brief: as §1

[4] = compound: C1CCN(C1)C(=O)NC2=CC=CC(=C2)NC3=NC=C(C(=N3)NCCC4=CN=CN4)Br
Method in brief: as §1

[5] = compound: C1CN(CCC1(CC2=CC=C(C=C2)Cl)N)C3=NC=NC4=C3C=CN4
Method in brief: as §1

ibrutinib = compound: C=CC(=O)N1CCC[C@@H](n2nc(-c3ccc(Oc4ccccc4)cc3)c3c(N)ncnc32)C1 [ibrutinib]
Method in brief: as §1

ralimetinib = compound: CC(C)(C)Cn1c(N)nc2ccc(-c3[nH]c(C(C)(C)C)nc3-c3ccc(F)cc3)nc21 [ralimetinib]
Method in brief: as §1

[6] = compound: CC(C)C1=C2N=C(C=C(N2N=C1)NCC3=CC=CC=C3)NCCCCCCN
Method in brief: as §1

[7] = compound: CC(C)C[C@@H](C=O)NC(=O)[C@H](CC(C)C)NC(=O)[C@H](CC(C)C)NC(=O)OCc1ccccc1
Method in brief: as §1

[8] = compound: CC1=C(C(CC(=O)N1)C2=CC=C(C=C2)C(F)(F)F)C(=O)NC3=C(C=C4C(=C3)C=NN4)F
Method in brief: as §1

[9] = compound: CC1=C(C2=C(C=C1)C(=O)C3=CC=CC=C3N2CCCN)C
Method in brief: as §1

[10] = compound: C/C(=N\NC(=O)C1=CC(=CC=C1)S(=O)(=O)N2CCOCC2)/C3=C(C=CC(=C3)Cl)O
Method in brief: as §1

[11] = compound: C1=CC2=C(C=CC(=C2)/C=C\3/C(=O)NC(=NCC4=CC=CS4)S3)N=C1
Method in brief: as §1

[12] = compound: C1=CC=C2C(=C1)C3=NNC4=CC=CC(=C43)C2=O
Method in brief: as §1

IRAK-1-4 Inhibitor I = compound: C1COCCN1CCN2C3=CC=CC=C3N=C2NC(=O)C4=CC(=CC=C4)[N+](=O)[O-] [IRAK-1-4 Inhibitor I]
Method in brief: as §1

[13] = compound: CC(=O)c1cnc2ccc(-c3cc(Cl)c(O)c(Cl)c3)nc2c1N[C@H]1CC[C@H](CN(C)C)CC1
Method in brief: as §1

pinometostat = compound: CC(C)N(C[C@H]1O[C@@H](n2cnc3c(N)ncnc32)[C@H](O)[C@@H]1O)[C@H]1C[C@@H](CCc2nc3cc(C(C)(C)C)ccc3[nH]2)C1 [pinometostat]
Method in brief: as §1

[14] = compound: C1=CC(=C(C=C1Cl)C2=NC3=NC=CN=C3C(=N2)NC4=CC=NC=C4)F
Method in brief: as §1

[15] = compound: CC(C)(O)CC(=O)NCCn1ccc2ncnc(Nc3ccc(Oc4cccc(C(F)(F)F)c4)c(Cl)c3)c21
Method in brief: as §1

Measured: log2 fold change

IKZF1 isoform 2 (UniProt Q13422)
Sequence of UniProt Q13422 (Q13422 whole entry, looked up): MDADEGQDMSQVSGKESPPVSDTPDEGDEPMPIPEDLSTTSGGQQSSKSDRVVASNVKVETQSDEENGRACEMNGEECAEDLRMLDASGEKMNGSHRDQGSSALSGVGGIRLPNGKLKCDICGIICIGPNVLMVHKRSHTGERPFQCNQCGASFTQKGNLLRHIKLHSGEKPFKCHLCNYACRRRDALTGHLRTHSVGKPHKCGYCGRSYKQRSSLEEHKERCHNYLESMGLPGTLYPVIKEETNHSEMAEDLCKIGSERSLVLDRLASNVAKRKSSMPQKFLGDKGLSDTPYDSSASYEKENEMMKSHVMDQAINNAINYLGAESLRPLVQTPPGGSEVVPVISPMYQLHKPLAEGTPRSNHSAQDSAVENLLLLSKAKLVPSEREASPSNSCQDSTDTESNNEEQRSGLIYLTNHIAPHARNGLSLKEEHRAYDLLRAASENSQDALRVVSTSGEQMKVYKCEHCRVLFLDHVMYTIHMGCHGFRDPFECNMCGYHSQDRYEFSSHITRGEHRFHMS
inactive: erlotinib 0.017 | [1] -0.006 | [2] 0.046 | [3] 0.047 | [5] -0.016 | ibrutinib 0.252 | ralimetinib 0.152 | [6] 0.031 | [7] 0.159 | [8] -0.041
active: [4] -0.38 | [9] 0.418

MAP2K5 (UniProt Q13163)
Sequence of UniProt Q13163 (Q13163 whole entry, looked up): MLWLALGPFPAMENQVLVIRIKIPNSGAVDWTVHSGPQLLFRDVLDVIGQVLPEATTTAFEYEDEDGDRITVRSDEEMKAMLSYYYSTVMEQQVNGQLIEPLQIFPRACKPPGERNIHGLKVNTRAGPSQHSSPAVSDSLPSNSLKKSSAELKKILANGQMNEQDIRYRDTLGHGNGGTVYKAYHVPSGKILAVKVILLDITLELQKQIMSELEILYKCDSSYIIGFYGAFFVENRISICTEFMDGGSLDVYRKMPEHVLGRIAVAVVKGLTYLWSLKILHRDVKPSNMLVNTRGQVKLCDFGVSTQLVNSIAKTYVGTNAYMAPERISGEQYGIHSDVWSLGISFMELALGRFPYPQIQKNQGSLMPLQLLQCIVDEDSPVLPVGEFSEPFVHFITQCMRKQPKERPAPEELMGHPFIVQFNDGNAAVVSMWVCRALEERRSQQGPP
active: [13] -1.19
inactive: [10] 0.021 | [11] 0.277 | [3] 0.145 | [12] -0.036 | IRAK-1-4 Inhibitor I 0.063 | ralimetinib 0.066 | [7] -0.238 | pinometostat -0.051

ING5 (UniProt Q8WYH8)
inactive: erlotinib 0.273 | [1] -0.119 | [4] 0.003 | [5] 0.286 | IRAK-1-4 Inhibitor I 0.101 | [6] -0.395 | pinometostat 0.097 | [9] 0.03

MAP4K4 isoform 6 (UniProt O95819)
Sequence of UniProt O95819 (O95819 whole entry, looked up): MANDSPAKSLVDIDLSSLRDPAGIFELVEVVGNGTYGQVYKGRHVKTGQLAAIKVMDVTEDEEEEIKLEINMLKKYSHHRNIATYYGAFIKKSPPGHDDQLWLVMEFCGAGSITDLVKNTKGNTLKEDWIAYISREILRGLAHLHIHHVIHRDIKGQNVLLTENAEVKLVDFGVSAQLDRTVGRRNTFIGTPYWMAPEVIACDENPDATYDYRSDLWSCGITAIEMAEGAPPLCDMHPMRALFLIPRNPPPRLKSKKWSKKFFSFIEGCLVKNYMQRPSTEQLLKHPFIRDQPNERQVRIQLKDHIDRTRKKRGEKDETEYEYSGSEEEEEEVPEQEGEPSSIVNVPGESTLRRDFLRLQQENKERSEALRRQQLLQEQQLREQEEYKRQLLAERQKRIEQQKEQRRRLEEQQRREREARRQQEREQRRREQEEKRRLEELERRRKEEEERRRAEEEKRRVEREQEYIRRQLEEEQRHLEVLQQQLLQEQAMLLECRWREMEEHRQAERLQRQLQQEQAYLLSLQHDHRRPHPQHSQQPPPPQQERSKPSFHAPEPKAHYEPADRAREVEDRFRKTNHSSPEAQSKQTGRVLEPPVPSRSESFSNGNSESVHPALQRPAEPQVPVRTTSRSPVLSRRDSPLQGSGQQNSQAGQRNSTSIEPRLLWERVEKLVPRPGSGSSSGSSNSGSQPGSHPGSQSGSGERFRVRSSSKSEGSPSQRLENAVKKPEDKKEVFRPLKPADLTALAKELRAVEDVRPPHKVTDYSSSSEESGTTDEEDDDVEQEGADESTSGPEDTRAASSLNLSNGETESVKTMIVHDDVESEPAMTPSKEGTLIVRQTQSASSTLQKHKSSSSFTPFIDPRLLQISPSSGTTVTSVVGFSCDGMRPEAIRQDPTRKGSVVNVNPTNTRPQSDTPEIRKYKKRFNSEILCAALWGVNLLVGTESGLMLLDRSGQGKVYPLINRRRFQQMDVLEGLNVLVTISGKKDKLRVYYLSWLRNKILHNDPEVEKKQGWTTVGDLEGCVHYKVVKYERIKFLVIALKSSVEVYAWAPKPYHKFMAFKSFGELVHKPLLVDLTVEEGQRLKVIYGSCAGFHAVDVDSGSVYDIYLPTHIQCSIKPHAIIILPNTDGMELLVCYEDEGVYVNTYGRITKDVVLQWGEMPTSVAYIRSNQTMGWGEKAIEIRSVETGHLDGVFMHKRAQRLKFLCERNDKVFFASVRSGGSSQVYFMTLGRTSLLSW
inactive: [4] -0.168 | [5] -0.025 | [8] -0.033 | [9] 0.143

MCOLN3 (UniProt Q8TDD5)
inactive: erlotinib 0.244 | [1] -0.016 | [2] 0.112 | [3] -0.049 | [4] 0.053 | [5] 0.107 | ibrutinib -0.17 | ralimetinib -0.057 | [6] 0.019 | [7] 0.029 | [8] 0.03 | [9] 0.08

ITPRID2 (UniProt P28290)
active: [6] -0.686
inactive: erlotinib 0.022 | [14] -0.133 | [1] -0.268 | [3] -0.213 | IRAK-1-4 Inhibitor I 0.004 | ralimetinib -0.025 | [15] 0.238 | [7] 0.063 | pinometostat 0.03

MGRN1 isoform 2 (UniProt O60291)
Sequence of UniProt O60291 (O60291 whole entry, looked up): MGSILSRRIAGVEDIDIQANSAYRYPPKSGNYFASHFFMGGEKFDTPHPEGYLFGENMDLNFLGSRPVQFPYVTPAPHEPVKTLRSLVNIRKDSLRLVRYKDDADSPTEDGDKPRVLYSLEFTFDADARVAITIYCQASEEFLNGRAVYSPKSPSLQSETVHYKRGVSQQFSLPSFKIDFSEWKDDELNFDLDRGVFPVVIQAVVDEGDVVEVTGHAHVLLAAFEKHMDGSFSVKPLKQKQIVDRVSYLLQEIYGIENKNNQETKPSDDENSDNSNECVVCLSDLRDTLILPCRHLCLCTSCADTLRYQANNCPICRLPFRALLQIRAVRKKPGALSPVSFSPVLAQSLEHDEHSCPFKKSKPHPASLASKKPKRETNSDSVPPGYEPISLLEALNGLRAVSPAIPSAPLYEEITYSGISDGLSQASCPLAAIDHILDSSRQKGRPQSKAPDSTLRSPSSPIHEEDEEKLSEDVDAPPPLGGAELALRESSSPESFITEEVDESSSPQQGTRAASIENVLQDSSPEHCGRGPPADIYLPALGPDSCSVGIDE
inactive: erlotinib 0.016 | [10] 0.079 | [1] 0 | [2] 0.004 | [3] -0.095 | [12] 0.073 | [4] 0.008 | [5] 0.227 | IRAK-1-4 Inhibitor I 0.062 | ibrutinib -0.003 | [13] 0.116 | ralimetinib -0.015 | [6] -0.225 | [7] 0.114 | pinometostat 0.041 | [9] -0.098
active: [11] -0.544

MARCHF3 (UniProt Q86UD3)
Sequence of UniProt Q86UD3 (Q86UD3 whole entry, looked up): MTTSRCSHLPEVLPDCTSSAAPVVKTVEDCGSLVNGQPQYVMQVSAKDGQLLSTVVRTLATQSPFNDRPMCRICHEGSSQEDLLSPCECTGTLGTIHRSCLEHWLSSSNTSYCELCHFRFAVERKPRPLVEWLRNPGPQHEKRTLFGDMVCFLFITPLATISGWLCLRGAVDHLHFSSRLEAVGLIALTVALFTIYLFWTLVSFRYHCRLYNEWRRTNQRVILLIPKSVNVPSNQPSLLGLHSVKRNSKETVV
inactive: [14] -0.188 | [2] -0.073 | ibrutinib 0.073 | [15] -0.133 | [8] -0.058

MFAP3 (UniProt P55082)
inactive: [10] 0.202 | [14] -0.021 | [11] 0.029 | [2] -0.106 | [12] -0.142 | [4] -0.088 | [5] 0.064 | ibrutinib -0.027 | [13] -0.067 | [15] -0.165 | [9] -0.111

LRFN1 (UniProt Q9P244)
Sequence of UniProt Q9P244 (Q9P244 whole entry, looked up): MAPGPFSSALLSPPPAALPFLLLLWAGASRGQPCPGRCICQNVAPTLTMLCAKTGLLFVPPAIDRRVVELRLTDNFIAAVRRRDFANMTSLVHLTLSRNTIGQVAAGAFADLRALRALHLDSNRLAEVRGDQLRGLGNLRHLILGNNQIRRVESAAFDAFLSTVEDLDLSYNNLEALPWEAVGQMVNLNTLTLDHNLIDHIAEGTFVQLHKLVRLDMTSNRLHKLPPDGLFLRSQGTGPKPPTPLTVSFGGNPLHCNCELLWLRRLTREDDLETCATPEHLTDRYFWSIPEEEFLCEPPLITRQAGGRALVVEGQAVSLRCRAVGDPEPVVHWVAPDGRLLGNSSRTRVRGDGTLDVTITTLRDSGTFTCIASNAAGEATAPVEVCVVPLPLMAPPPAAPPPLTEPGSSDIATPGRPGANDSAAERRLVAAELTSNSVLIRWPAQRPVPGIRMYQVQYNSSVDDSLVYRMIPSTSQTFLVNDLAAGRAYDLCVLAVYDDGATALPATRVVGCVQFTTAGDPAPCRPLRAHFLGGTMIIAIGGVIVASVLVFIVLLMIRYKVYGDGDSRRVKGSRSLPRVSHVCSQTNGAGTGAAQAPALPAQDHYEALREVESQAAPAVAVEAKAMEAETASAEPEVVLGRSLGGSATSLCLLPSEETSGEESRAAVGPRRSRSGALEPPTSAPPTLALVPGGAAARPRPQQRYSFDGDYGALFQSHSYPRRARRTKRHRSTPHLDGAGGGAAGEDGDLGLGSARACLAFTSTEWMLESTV
inactive: erlotinib 0.059 | [14] -0.028 | [1] 0 | [2] 0.004 | [3] -0.038 | [4] -0.1 | [5] 0.052 | IRAK-1-4 Inhibitor I 0.105 | ibrutinib -0.018 | ralimetinib -0.009 | [15] 0.073 | [6] 0.107 | [7] 0.061 | pinometostat 0.029 | [9] 0.008

IKZF1 (UniProt R9R4D9)
inactive: [4] -0.055 | [5] -0.13 | IRAK-1-4 Inhibitor I -0.1 | pinometostat -0.103 | [9] 0.385

IGFBP6 (UniProt P24592)
Sequence of UniProt P24592 (P24592 whole entry, looked up): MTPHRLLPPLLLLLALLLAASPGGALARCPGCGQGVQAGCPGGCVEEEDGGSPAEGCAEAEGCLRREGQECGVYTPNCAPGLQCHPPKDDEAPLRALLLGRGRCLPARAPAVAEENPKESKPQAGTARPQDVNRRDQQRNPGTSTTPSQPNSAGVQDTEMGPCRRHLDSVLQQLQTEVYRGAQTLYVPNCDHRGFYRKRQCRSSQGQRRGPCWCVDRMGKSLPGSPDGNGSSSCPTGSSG
inactive: [10] -0.215 | [11] 0.057 | [3] 0.131 | [12] -0.19 | [13] -0.02 | ralimetinib -0.049 | [7] 0.097

KIF13A isoform 4 (UniProt Q9H1H9)
inactive: [10] 0.21 | [11] 0.161 | [12] 0.021 | [13] 0.123

ILF3 (UniProt Q12906)
inactive: [14] -0.083 | [2] 0.128 | IRAK-1-4 Inhibitor I -0.058 | ibrutinib 0.036 | [15] 0.191 | pinometostat 0.029 | [8] -0.126

MBLAC1 (UniProt A4D2B0)
inactive: erlotinib 0.074 | [10] -0.042 | [1] 0.026 | [11] 0.036 | [2] 0.019 | [3] 0.002 | [12] -0.024 | IRAK-1-4 Inhibitor I 0.371 | ibrutinib -0.03 | [13] 0.001 | ralimetinib -0.074 | [6] 0.126 | [7] -0.011 | pinometostat -0.163

MAGEA8 (UniProt P43361)
Sequence of UniProt P43361 (P43361 whole entry, looked up): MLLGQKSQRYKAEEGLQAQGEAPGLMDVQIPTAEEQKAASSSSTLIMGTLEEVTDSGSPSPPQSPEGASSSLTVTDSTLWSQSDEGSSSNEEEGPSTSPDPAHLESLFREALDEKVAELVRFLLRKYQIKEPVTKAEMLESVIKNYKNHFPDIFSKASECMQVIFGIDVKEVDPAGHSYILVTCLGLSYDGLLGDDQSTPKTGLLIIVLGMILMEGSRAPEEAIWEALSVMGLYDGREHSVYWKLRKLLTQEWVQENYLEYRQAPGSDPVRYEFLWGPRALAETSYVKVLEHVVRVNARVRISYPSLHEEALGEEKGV
inactive: erlotinib 0.033 | [10] 0.038 | [1] -0.075 | [11] -0.04 | [2] 0.132 | [3] -0.028 | [12] -0.098 | [4] 0.052 | [5] 0.099 | IRAK-1-4 Inhibitor I 0.014 | ibrutinib -0.086 | [13] 0.128 | ralimetinib -0.02 | [6] -0.146 | [7] 0.068 | pinometostat 0.024 | [8] 0.077 | [9] -0.265

LSR (UniProt M0QZL9)
inactive: [14] 0.029 | [15] 0.057

KIZ (UniProt Q2M2Z5)
inactive: [10] 0.018 | [11] 0.077 | [3] 0.103 | [12] -0.01 | IRAK-1-4 Inhibitor I -0.075 | [13] 0.039 | ralimetinib 0.06 | [7] -0.107 | pinometostat 0.099

IGFBP3 isoform 2 (UniProt P17936)
Sequence of UniProt P17936 (P17936 whole entry, looked up): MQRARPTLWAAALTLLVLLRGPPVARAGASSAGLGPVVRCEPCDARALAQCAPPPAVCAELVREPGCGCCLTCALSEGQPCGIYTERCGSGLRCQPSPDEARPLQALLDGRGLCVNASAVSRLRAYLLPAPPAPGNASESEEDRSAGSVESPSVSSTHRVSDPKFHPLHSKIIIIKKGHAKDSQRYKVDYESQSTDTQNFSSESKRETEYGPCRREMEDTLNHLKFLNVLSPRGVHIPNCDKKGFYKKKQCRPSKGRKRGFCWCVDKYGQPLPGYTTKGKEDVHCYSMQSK
inactive: [10] -0.18 | [14] -0.094 | [11] 0.049 | [12] -0.172 | [4] 0.032 | [5] -0.057 | IRAK-1-4 Inhibitor I 0.115 | [13] 0.097 | [15] 0.196 | pinometostat -0.004 | [9] -0.095

LAPTM4B (UniProt Q86VI4)
Sequence of UniProt Q86VI4 (Q86VI4 whole entry, looked up): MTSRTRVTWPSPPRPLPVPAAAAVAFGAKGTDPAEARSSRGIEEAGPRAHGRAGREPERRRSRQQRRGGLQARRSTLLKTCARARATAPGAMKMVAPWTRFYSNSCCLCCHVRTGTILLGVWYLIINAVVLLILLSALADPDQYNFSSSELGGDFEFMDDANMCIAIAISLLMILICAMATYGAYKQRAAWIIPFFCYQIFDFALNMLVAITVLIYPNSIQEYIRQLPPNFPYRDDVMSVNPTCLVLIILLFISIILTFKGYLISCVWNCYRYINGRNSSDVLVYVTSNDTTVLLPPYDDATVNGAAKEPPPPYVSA
inactive: erlotinib -0.074 | [1] -0.054 | [2] 0.093 | ibrutinib 0.019 | [6] 0.141
